From ChEMBL document CHEMBL1961873, “Compounds: GSK PKIS; Assays: Nanosyn kinase panel” (2012)
Values joined by “and” are separate entries in the source; they are usually repeats but may differ in a detail not shown here. Equal values may be shown once.

What follows are compounds tested against Fibroblast growth factor receptor 1 (Homo sapiens) (UniProt P11362). Settings: at 1 µM.
Chain of Fibroblast growth factor receptor 1 (Homo sapiens) (P11362 22-822 limits assumed): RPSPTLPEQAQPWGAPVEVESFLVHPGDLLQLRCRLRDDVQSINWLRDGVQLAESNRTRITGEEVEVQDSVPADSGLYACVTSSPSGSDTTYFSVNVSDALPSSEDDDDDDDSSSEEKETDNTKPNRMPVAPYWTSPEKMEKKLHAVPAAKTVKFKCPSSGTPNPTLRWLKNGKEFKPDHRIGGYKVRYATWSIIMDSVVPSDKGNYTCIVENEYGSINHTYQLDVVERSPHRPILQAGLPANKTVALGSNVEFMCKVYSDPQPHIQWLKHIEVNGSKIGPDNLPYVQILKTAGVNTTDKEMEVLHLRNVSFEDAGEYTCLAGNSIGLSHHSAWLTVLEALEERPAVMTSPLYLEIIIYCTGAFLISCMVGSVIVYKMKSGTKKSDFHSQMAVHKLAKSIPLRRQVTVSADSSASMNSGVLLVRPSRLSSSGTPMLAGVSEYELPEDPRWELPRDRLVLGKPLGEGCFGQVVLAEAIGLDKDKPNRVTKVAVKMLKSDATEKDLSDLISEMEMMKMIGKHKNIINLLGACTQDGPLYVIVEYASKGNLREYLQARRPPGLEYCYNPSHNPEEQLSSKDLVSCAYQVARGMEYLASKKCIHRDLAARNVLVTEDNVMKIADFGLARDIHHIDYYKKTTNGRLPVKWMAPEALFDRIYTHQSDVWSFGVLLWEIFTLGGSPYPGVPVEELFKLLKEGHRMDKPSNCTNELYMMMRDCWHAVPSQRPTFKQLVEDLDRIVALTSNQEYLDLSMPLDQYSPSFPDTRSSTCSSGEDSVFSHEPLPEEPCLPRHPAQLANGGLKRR
`CC1=C(C(=O)Nc2ccc3[nH]nc(C)c3c2)C(c2ccc(C(F)(F)F)cc2)CC(=O)N1` (configuration not stated) gave an inhibition of 9.3%. `COc1cc(N2CCN(C(C)C)CC2)ccc1Nc1nc(Nc2cccc3ncccc23)c2cc[nH]c2n1` was tested, and the inhibition was -4.83%. For `COc1cc(Nc2ncc(-c3ccccc3)o2)cc(OC)c1`, the inhibition was 7.89%. Work on `COc1cccc(Nc2nccc(-c3cnn4ncccc34)n2)c1` yielded an inhibition of 4.55%. In the case of `O=C(Nc1n[nH]c2nnc(-c3cccnc3)cc12)C1CC1`, the inhibition is reported as -1.08%. With `CN1CCN(Cc2ccc(-c3cc4ncnc(Nc5ccc(OCc6cccc(F)c6)c(Cl)c5)c4s3)o2)CC1` the inhibition was 2.3% and 1.47%. Work on `CCCNc1cccc(-n2ncc3c(N/N=C/c4ccncc4)ncnc32)c1` yielded an inhibition of 3.31%. `CS(=O)(=O)Nc1ccc(-c2ccc3c(NC(=O)C4CC4)n[nH]c3c2)cc1` gave an inhibition of 6.36%. `COc1cccc(-n2ncc3c(N/N=C/c4ccc(C(=O)NCCN(C)C)cc4)ncnc32)c1` gave an inhibition of 9.7%. In the case of `O=C(O[C@H]1CN[C@H](C#Cc2cc3ncnc(Nc4ccc(OCc5cccc(F)c5)c(Cl)c4)c3s2)C1)N1CCOCC1`, the inhibition is reported as 3.49%. With `O=C(O[C@H]1CN[C@H](C#Cc2cc3ncnc(Nc4ccc5c(cnn5Cc5ccccc5)c4)c3s2)C1)N1CCOCC1` the inhibition was -1.28%. For `CCn1c(-c2nonc2N)nc2cncc(C(=O)NCCNC)c21`, the inhibition was 4.72%. `O=C(O[C@H]1CN[C@H](C#Cc2cc3ncnc(Nc4ccc5c(ccn5Cc5cc(F)ccc5F)c4)c3s2)C1)N1CCOCC1` gave an inhibition of 2.23%. With `c1ccc(-c2n[nH]cc2-c2ccnc(-c3ccc(OCCn4ccnc4)cc3)c2)nc1` the inhibition was 3.09%. `COc1cc2c(cc1Nc1nc(Nc3cccc(F)c3C(N)=O)c3cc[nH]c3n1)N(C(=O)CN1CCN(C(C)C)CC1)CC2` showed an inhibition of 2.78%. `CNC(=O)c1cncc(/C=C/c2ccccc2C)c1` was tested, and the inhibition was 3.14%. In the case of `N#Cc1cccc(Nc2ncc(-c3ccccc3)o2)c1`, the inhibition is reported as 2.95%. `CCN1CCC(C(=O)Nc2n[nH]c3nnc(-c4cccc(F)c4F)cc23)CC1` showed an inhibition of -1.81%. In the case of `Nc1nonc1-c1nc2cnccc2n1C1CC1`, the inhibition is reported as 8.28% and -2.04%. With `O=C1Nc2ccccc2/C1=C1\CCc2cc(O)ccc21` the inhibition was 23.5%. `Fc1ccc(Nc2nccc(-c3c(-c4ccc(C(F)(F)F)cc4)nn4ncccc34)n2)cc1F` was tested, and the inhibition was 4.6%. Work on `CCS(=O)(=O)c1ccc(OC)c(Nc2ncc(-c3cccc(F)c3)o2)c1` yielded an inhibition of 46.2%. In the case of `OCCCNc1nccc(-c2c(-c3ccc(F)cc3)nn3cc(C(F)(F)F)ccc23)n1`, the inhibition is reported as 6.47%. Work on `CN(c1ccc(NC(=O)NCCN2CCOCC2)cc1)c1ccnc(Nc2ccc(CS(C)(=O)=O)cc2)n1` yielded an inhibition of 0.91%. For `Nc1nccc(-c2c(-c3ccc(F)cc3)ncn2C2CCNCC2)n1`, the inhibition was -4.83% and 1.62%. `CC1(C)CC(n2cnc(-c3ccc(F)cc3)c2-c2ccnc(N)n2)CC(C)(C)N1` showed an inhibition of 1.68%. In the case of `Cn1c(-c2nonc2N)nc2cnccc21`, the inhibition is reported as 2.36%. Compound `COc1ccc2ncn(-c3cc(O[C@H](C)c4ccccc4C(F)(F)F)c(C(N)=O)s3)c2c1` has an inhibition of -0.51%. With `Cc1c2ccc(N(C)c3ccnc(Nc4cccc(S(N)(=O)=O)c4)n3)cc2nn1C` the inhibition was 62.6%. `CNC(=O)c1ncccc1Nc1nc(Nc2cc3c(cc2OC)CCCN3C(=O)CN(C)C)nc2[nH]ccc12` showed an inhibition of 3.03%. With `COC(=O)Nc1nc2cc(Oc3ccc(NC(=O)Nc4ccccc4)cc3)ccc2[nH]1` the inhibition was 1.47%.

The compounds below were run against Fibroblast growth factor receptor 2 (Homo sapiens) (UniProt P21802). Settings: at 0.1 µM.
Chain of Fibroblast growth factor receptor 2 (Homo sapiens) (P21802 22-821 limits assumed): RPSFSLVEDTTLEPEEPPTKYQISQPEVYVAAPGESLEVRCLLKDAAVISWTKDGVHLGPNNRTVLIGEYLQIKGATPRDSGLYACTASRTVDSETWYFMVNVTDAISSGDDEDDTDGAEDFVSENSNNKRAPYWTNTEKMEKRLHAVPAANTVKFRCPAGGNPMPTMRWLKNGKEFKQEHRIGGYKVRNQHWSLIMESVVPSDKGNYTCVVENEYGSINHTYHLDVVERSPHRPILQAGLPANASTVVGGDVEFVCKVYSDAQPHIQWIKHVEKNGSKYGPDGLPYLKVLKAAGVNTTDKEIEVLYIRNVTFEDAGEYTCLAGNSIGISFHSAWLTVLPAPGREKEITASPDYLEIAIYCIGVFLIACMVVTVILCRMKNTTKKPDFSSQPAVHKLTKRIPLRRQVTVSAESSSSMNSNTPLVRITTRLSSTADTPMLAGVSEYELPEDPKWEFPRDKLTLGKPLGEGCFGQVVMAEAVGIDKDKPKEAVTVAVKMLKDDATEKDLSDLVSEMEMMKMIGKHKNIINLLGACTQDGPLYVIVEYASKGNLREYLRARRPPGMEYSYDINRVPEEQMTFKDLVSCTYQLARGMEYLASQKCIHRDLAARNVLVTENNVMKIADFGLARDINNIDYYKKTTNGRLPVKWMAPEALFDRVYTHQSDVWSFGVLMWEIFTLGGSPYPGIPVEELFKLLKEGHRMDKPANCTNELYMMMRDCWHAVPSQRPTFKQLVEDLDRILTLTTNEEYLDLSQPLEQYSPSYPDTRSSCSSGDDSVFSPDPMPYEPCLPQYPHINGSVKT
For `CC1=C(C(=O)Nc2ccc3[nH]nc(C)c3c2)C(c2ccc(C(F)(F)F)cc2)CC(=O)N1` (configuration not stated), the inhibition was 4.48%. `COc1cc(N2CCN(C(C)C)CC2)ccc1Nc1nc(Nc2cccc3ncccc23)c2cc[nH]c2n1` was tested, and the inhibition was -2.09%. In the case of `COc1cc(Nc2ncc(-c3ccccc3)o2)cc(OC)c1`, the inhibition is reported as 3.62%. `COc1cccc(Nc2nccc(-c3cnn4ncccc34)n2)c1` showed an inhibition of 1.68%. `O=C(Nc1n[nH]c2nnc(-c3cccnc3)cc12)C1CC1` was tested, and the inhibition was -0.85%. For `CN1CCN(Cc2ccc(-c3cc4ncnc(Nc5ccc(OCc6cccc(F)c6)c(Cl)c5)c4s3)o2)CC1`, the inhibition was 3.18% and 3.5%. Work on `CCCNc1cccc(-n2ncc3c(N/N=C/c4ccncc4)ncnc32)c1` yielded an inhibition of 2.19%. For `CS(=O)(=O)Nc1ccc(-c2ccc3c(NC(=O)C4CC4)n[nH]c3c2)cc1`, the inhibition was 3.37%. Compound `COc1cccc(-n2ncc3c(N/N=C/c4ccc(C(=O)NCCN(C)C)cc4)ncnc32)c1` has an inhibition of 5.08%. For `O=C(O[C@H]1CN[C@H](C#Cc2cc3ncnc(Nc4ccc(OCc5cccc(F)c5)c(Cl)c4)c3s2)C1)N1CCOCC1`, the inhibition was 6.97%. `O=C(O[C@H]1CN[C@H](C#Cc2cc3ncnc(Nc4ccc5c(cnn5Cc5ccccc5)c4)c3s2)C1)N1CCOCC1` was tested, and the inhibition was -0.61%. In the case of `CCn1c(-c2nonc2N)nc2cncc(C(=O)NCCNC)c21`, the inhibition is reported as 3.81%. With `O=C(O[C@H]1CN[C@H](C#Cc2cc3ncnc(Nc4ccc5c(ccn5Cc5cc(F)ccc5F)c4)c3s2)C1)N1CCOCC1` the inhibition was 3.95%. With `c1ccc(-c2n[nH]cc2-c2ccnc(-c3ccc(OCCn4ccnc4)cc3)c2)nc1` the inhibition was 0.47%. `COc1cc2c(cc1Nc1nc(Nc3cccc(F)c3C(N)=O)c3cc[nH]c3n1)N(C(=O)CN1CCN(C(C)C)CC1)CC2` gave an inhibition of 5.89%. Compound `CNC(=O)c1cncc(/C=C/c2ccccc2C)c1` has an inhibition of 2.42%. `N#Cc1cccc(Nc2ncc(-c3ccccc3)o2)c1` showed an inhibition of 2.66%. `CCN1CCC(C(=O)Nc2n[nH]c3nnc(-c4cccc(F)c4F)cc23)CC1` gave an inhibition of -0.41%. In the case of `Nc1nonc1-c1nc2cnccc2n1C1CC1`, the inhibition is reported as 5.07% and -2.09%. `O=C1Nc2ccccc2/C1=C1\CCc2cc(O)ccc21` gave an inhibition of 9.87%. `Fc1ccc(Nc2nccc(-c3c(-c4ccc(C(F)(F)F)cc4)nn4ncccc34)n2)cc1F` showed an inhibition of 5.3%. For `CCS(=O)(=O)c1ccc(OC)c(Nc2ncc(-c3cccc(F)c3)o2)c1`, the inhibition was 40.5%. `OCCCNc1nccc(-c2c(-c3ccc(F)cc3)nn3cc(C(F)(F)F)ccc23)n1` showed an inhibition of 0.64%. In the case of `CN(c1ccc(NC(=O)NCCN2CCOCC2)cc1)c1ccnc(Nc2ccc(CS(C)(=O)=O)cc2)n1`, the inhibition is reported as 7.93%. With `Nc1nccc(-c2c(-c3ccc(F)cc3)ncn2C2CCNCC2)n1` the inhibition was -3.3% and 0.04%. Compound `CC1(C)CC(n2cnc(-c3ccc(F)cc3)c2-c2ccnc(N)n2)CC(C)(C)N1` has an inhibition of -0.84%. In the case of `Cn1c(-c2nonc2N)nc2cnccc21`, the inhibition is reported as 2.83%. Work on `COc1ccc2ncn(-c3cc(O[C@H](C)c4ccccc4C(F)(F)F)c(C(N)=O)s3)c2c1` yielded an inhibition of -2.58%. Compound `Cc1c2ccc(N(C)c3ccnc(Nc4cccc(S(N)(=O)=O)c4)n3)cc2nn1C` has an inhibition of 50%. Compound `CNC(=O)c1ncccc1Nc1nc(Nc2cc3c(cc2OC)CCCN3C(=O)CN(C)C)nc2[nH]ccc12` has an inhibition of 6.69%. `COC(=O)Nc1nc2cc(Oc3ccc(NC(=O)Nc4ccccc4)cc3)ccc2[nH]1` was tested, and the inhibition was 1.69%.
